# About 79,000 compounds went through this panel and 15% of them were active in at least one assay; those are over-represented in the sample as a whole. A number with no mark means an inactive call. The source made the active and inactive calls. Rule as the data show it: active = growth inhibition above about 70%; inactive = the rest.
# Tests used:
# [1] = NCI Yeast Anticancer Drug Screen. Data for the rad50 strain (AID 155);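 also: 0% = growth of vehicle-only cultures of the same strain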; conditions: S. cerevisiae rad50 strain growth inhibition; at 50.0 µM; active compounds read high
# How it was run: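 Inhibition values express reduced yeast growth in compound-treated cultures relative to vehicle-treated controls.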
# [2] = NCI Yeast Anticancer Drug Screen. Data for the mec2-1 strain (AID 157); conditions: S. cerevisiae mec2-1 strain, at 50.0 µM, active compounds read high
# How it was run: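 Compounds were applied to mec2-1 yeast cells. Their growth was then compared with that of vehicle-treated cultures to give growth inhibition.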
# [3] = NCI Yeast Anticancer Drug Screen. Data for the sgs1 mgt1 strain (AID 161);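 also: 0% = growth of cultures given vehicle only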; conditions: S. cerevisiae sgs1 mgt1 strain, at 50.0 µM, active compounds read high
# How it was run: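 Yeast cells carrying a defined DNA-repair defect were exposed to test compounds. Growth inhibition was measured relative to vehicle-treated controls.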
# [4] = NCI Yeast Anticancer Drug Screen. Data for the cln2 rad14 strain (AID 165);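 also: 0% = growth equal to vehicle treated cultures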; conditions: S. cerevisiae cln2 rad14 strain, at 50.0 µM, active compounds read high
# How it was run: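 Strain: cln2 rad14 yeast, altered in cell cycle control and DNA damage repair. Read-out: growth inhibition vs vehicle.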
# [5] = NCI Yeast Anticancer Drug Screen. Data for the bub3 strain (AID 167); conditions: S. cerevisiae bub3 mutant strain, at 50.0 µM, active compounds read high
# How it was run: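 Steps: expose the mutant yeast strain to compound; grow alongside vehicle-treated cultures; measure growth; express inhibition against the vehicle cultures.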
# [6] = NCI Yeast Anticancer Drug Screen. Data for the mlh1 rad18 strain (AID 175); conditions: S. cerevisiae mlh1 rad18 strain growth inhibition; at 50.0 µM; active compounds read high
# How it was run: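 A repair-deficient yeast strain is exposed to test compound, and growth is scored relative to vehicle-treated controls.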
Structure (SMILES),growth inhibition [1],growth inhibition [2],growth inhibition [3],growth inhibition [4],growth inhibition [5],growth inhibition [6]
CCN1CCC(O)(c2ccc(Oc3ccc(F)cc3)cc2)C(C(=O)c2ccc(Oc3ccc(F)cc3)cc2)C1 (stereo unspecified),20.1%,2.9%,14.6%,5.95%,5.65%,29.9%
O=c1oc(=O)c2ccccc2c2ccccc12,-22.9%,6.85%,-0.9%,-32.1%,-3.75%,-5.6%
CCCCC(CC)COC(=O)C(C)CCC (stereo unspecified),4.65%,-1.1%,-2.4%,-27.7%,17.9%,5%
O=C(O)c1cccnc1Cl,10.2%,-3.5%,-9.9%,14.4%,4.15%,-4.45%
O=c1cc(CC(O)(c2ccccc2)c2ccccc2)cc[nH]1,16.1%,3.8%,-4.65%,-10.8%,-0.35%,-1%
NC(=O)c1csc(CCCCCCc2nc(C(N)=O)cs2)n1,-13.8%,-15.5%,-5%,8.75%,-21.2%,-21.1%
CCCCCCCC[N+]1([O-])CC[N+](C)([O-])CC1 (stereo unspecified),3.9%,4.1%,-2.25%,-21.5%,-8.3%,2.55%
COc1ccc(/C(Br)=C2\OC(=O)c3ccccc32)cc1,-7.95%,-19.9%,-13.4%,-35.1%,18.4%,-6.9%
CNc1ccc(OC)cc1,-4.9%,-0.9%,-13.4%,-1%,7.35%,3.25%
COc1cc(CC2C(=O)NC(=O)NC2=O)ccc1OCc1ccccc1,17.8%,-7.75%,-5.1%,-19.4%,-21.4%,-47%
O=C(OCc1ccccc1CN1CCCC1)c1ccc([N+](=O)[O-])cc1Cl,-13%,-15.8%,-13.7%,-52.7%,-0.9%,-54.8%
c1ccc2c3c(ccc2c1)CCC3,-20.9%,-42.9%,-35%,10%,-25.4%,-12.4%
O=C(O)CCCC1=C2CCC(=O)C=C2CCC1,-15.8%,-24.6%,-10.3%,0.2%,-20.6%,-10.1%
CC1CCC(C(C)(C)O)CC1O (stereo unspecified),-12.9%,2.05%,0.9%,-9.05%,-16.8%,-7.55%
CCN(CC)C(=O)Cn1c2c(c3ccccc31)CCCC2,33.4%,-30.4%,2.2%,1.15%,-2.6%,-11.9%
COC1OCC(NC(C)=O)C(OC(C)=O)C1OC(C)=O (stereo unspecified),12.4%,-13.1%,-4.1%,2.35%,-1.3%,-8%
C=CCNC(=O)N(CCCC(NC(C)=O)C(=O)NCc1ccccc1)Cc1ccccc1 (stereo unspecified),2.5%,-2.85%,-8.85%,26.4%,-5.25%,-10.2%
CCCCCCCCCC(=O)OCC1OC(n2cc(F)c(=O)[nH]c2=O)C(NC(=O)OCc2ccccc2)C(OC(=O)CCCCCCCCC)C1O (stereo unspecified),-5.9%,-10.2%,-11.8%,6.9%,-0.35%,-21%
Cc1ccc(CS(=O)(=O)c2ccc(C)cc2)cc1,-3.3%,-0.45%,-4.2%,-36.8%,-22.9%,-2.35%
Cc1ccc(-c2nc3scc(C)n3n2)cc1,0.85%,6.6%,-4.5%,-29%,7.65%,8.85%
CCNC(=O)N(Cc1ccccc1)Cc1ccccc1,7.55%,8.65%,6.05%,13.3%,23.5%,-20.6%

Structure (SMILES),growth inhibition [1],growth inhibition [2],growth inhibition [3],growth inhibition [4],growth inhibition [5],growth inhibition [6]
COC1OC(COS(=O)(=O)c2ccc(C)cc2)C(OS(=O)(=O)c2ccc(C)cc2)C1OCc1ccccc1 (stereo unspecified),-2.35%,2.85%,3.9%,-15.7%,-0.65%,-1.4%
CN(C)CCn1c(CO)nc2c1c(=O)n(C)c(=O)n2C,-9.95%,12.2%,-21.4%,-15.2%,0.1%,-5.6%
Oc1c(Cl)cc(Cl)cc1C1N2CCCCC2C2c3cccn3-c3ccccc3N21 (stereo unspecified),22.4%,5.4%,18.3%,14.2%,21.2%,-30.6%
COCCNC(=O)C1C(=O)C(=O)N(CCOC)C1=O (stereo unspecified),-17.8%,-7.65%,-17.2%,-4.25%,-19.6%,-3.5%
Cn1c[n+](-c2ccccc2)c([S-])n1,-0.05%,5.05%,5.15%,-22.5%,-24.9%,-7.4%
CC1=C(C(=O)CC(=O)C(=O)NC2C3CC4CC(C3)CC2C4)Sc2ccccc2N1 (stereo unspecified),-33.5%,-0.15%,-2.6%,8.8%,-0.6%,-21%
NC(=O)CNCc1ccccc1,0.3%,-3.75%,12.7%,-52%,0.25%,4.25%
CCCCCCC1(C)OCC(c2ccccc2)O1 (stereo unspecified),-0.1%,-33.5%,5.95%,-11.7%,2.2%,9.65%
C#CCCC#C,-4.4%,-17.3%,8.4%,6%,-16.1%,-5.8%
O=P1(c2ccccc2)c2ccccc2CCc2ccccc21,18%,2.75%,21.8%,22.1%,2.25%,8.35%
CCN(CC)C1Oc2cc3c(cc2C(c2cccc(OC)c2O)C1C)OCO3 (stereo unspecified),21.1%,-0.15%,22.8%,21.7%,15.2%,-1.4%
CCOC(=O)C(CCCCS(=O)(=O)O)C(=O)OCC,-12.3%,-9.35%,-18.9%,-35%,-5.25%,11.2%
O=C1OC(C(=O)O)Cc2ccccc21 (stereo unspecified),-16.1%,-15.2%,-3.15%,-5.1%,-2.3%,-13.3%
CC(C)CCC(=O)C(C)C,19.7%,-9.55%,13.2%,11.5%,10.8%,15.2%
CCOC(=O)C(=CNc1ccc(NC2=NCC(C)S2)cc1)C(=O)OCC (stereo unspecified),-0.05%,0.35%,-20.4%,-7.9%,-35.8%,-47%
CCCCCCCC/C=C\CCCCCCCC(=O)NCCN(CC)CC,98.7% (active),99.3% (active),99.3% (active),96.8% (active),98.7% (active),98.8% (active)
CC(C)NC(=O)OCc1nnn2c1CCC2,-6.9%,0.05%,-12.5%,-22.7%,-0.05%,-4.05%
CC(C)(CN)C(=O)O,-3.2%,-6.95%,-11.6%,-17.1%,-0.3%,9.75%
Cc1ccsc1/C=N/Nc1nncc2ccccc12,20.3%,5.35%,20.6%,9.05%,30.4%,9.7%
CC1CN(c2ccc(Cl)cc2)CC(C)(C)OC(=O)O1 (stereo unspecified),-12.2%,-16.1%,-10.6%,0.2%,5.45%,-2.5%
